ChEMBL document CHEMBL3988442, “University of Dundee, Small-Polar-MMV Screening Library” (2021)
For some of these results: Measured potencies and affinities stand elsewhere.

How the values were obtained:
Design in all cases: scale not given: direction of the effect not stated beside the values
[1] = target: Protein translocase subunit SecA (Escherichia coli (strain K12)) (UniProt P10408); experiment: Assay to Identify E. coli SecA ATPase Inhibitors; type: functional; settings: 30 µM
[2] = target: T1, Ubiquitin-activating enzyme e1, putative (Leishmania donovani (strain BPK282A1)) (UniProt E9BSI1); experiment: Leishmania donovani Ubiquitin Activating Enzyme (LdE1); type: functional; settings: 30 µM
T1 sequence (whole entry): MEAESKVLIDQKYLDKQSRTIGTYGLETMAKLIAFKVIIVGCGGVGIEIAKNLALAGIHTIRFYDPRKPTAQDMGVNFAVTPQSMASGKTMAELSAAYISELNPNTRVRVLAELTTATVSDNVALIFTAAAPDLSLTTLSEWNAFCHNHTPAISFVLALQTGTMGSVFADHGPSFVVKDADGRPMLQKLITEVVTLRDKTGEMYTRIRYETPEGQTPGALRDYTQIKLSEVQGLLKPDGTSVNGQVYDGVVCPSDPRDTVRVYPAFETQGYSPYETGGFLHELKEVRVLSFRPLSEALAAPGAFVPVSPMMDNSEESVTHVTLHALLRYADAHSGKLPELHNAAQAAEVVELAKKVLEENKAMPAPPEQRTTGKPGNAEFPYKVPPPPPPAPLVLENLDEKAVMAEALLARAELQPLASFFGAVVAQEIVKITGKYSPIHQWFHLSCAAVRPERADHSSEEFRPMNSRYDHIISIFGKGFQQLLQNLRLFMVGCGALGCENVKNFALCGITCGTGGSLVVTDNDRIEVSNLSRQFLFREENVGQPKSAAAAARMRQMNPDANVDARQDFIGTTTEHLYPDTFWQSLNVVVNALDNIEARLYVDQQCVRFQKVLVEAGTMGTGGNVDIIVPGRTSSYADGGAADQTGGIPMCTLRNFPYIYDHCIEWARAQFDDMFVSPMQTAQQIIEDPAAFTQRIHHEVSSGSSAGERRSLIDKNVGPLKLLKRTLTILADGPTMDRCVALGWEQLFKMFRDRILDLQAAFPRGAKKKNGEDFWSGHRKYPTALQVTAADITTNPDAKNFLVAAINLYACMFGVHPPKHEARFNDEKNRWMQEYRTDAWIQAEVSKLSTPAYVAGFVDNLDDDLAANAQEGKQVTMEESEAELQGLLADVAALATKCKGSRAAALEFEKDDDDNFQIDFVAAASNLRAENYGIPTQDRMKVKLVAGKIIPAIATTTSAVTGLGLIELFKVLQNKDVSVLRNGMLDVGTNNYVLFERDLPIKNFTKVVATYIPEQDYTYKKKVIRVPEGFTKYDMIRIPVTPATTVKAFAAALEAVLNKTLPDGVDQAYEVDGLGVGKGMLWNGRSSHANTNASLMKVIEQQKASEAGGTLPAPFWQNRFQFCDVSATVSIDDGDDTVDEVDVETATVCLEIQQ

[3] = target: AMP-activated protein kinase, AMPK (Homo sapiens) (UniProt P54646+O43741+P54619+Q9UGJ0+Q9Y478+Q13131+Q9UGI9); experiment: AMP-dependent Kinase enzyme assay. An in vitro enzyme assay that detects ADP turnover that is directly proportional to AMPK activity. This uses naive AMPK that is activated during the assay with MK-8722; type: functional; settings: 30 µM
[4] = target: Sialic acid-binding Ig-like lectin 9 (Homo sapiens) (UniProt Q9Y336); experiment: Hs-Siglec9 ALPHAscreen SOP 20170721; settings: 10 µM
Trypanosoma cruzi = experiment: Trypanosoma cruzi phosphomannomutase and mannose-1-phosphate guanylyltransferase assay; type: functional; settings: 10 µM
[5] = target: T2, Arginase-2, mitochondrial (Homo sapiens) (UniProt P78540); experiment: in vitro enzyme assay to detect the production of urea directly proportional to the activity of Arginase II; type: functional; settings: 33.3 µM; further: in the data most compounds retested in dose-response had high values
T2 sequence (whole entry): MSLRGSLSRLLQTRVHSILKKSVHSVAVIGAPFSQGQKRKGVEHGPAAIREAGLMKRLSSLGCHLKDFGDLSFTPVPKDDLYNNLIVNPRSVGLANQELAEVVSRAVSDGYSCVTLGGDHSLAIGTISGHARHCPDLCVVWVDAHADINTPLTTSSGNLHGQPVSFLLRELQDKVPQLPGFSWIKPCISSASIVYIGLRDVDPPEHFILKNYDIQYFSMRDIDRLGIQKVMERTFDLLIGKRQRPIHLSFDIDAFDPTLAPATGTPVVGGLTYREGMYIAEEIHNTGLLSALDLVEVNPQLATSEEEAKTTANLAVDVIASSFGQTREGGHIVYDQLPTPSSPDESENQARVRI

[6] = target: T3, Proteasome subunit beta (Trypanosoma cruzi) (UniProt O96673); experiment: Trypanosoma cruzi proteasome chymotrypsin-like activity (TcProtChymo) assay.; further: in the data most compounds retested in dose-response had high values; type: functional; settings: 9.37 µM
T3 sequence (whole entry): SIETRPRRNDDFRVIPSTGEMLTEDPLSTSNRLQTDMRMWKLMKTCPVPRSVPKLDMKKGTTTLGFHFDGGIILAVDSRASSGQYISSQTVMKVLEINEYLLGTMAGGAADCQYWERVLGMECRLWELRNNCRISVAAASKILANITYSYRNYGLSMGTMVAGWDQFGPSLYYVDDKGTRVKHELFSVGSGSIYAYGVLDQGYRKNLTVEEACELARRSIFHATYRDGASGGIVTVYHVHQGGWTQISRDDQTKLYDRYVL

Homo sapiens = species on record: Homo sapiens; experiment: To identify inhibition of the IFN signalling (Jak-Stat) pathway via expression of an eGFP reporter gene under the control of an IFN-stimulated response element (ISRE) containing MxA promoter.; type: functional; settings: 30 µM
[7] = target: T4, Tyrosyl-tRNA synthetase, putative (Trypanosoma cruzi (strain CL Brener)) (UniProt Q4DSP6); experiment: Trypanosoma cruzi tyrosyl tRNA synthetase (TcYRS) _High Tyrosine SOP; type: functional; settings: 30 µM; further: in the data most compounds retested in dose-response had high values
T4 sequence (whole entry): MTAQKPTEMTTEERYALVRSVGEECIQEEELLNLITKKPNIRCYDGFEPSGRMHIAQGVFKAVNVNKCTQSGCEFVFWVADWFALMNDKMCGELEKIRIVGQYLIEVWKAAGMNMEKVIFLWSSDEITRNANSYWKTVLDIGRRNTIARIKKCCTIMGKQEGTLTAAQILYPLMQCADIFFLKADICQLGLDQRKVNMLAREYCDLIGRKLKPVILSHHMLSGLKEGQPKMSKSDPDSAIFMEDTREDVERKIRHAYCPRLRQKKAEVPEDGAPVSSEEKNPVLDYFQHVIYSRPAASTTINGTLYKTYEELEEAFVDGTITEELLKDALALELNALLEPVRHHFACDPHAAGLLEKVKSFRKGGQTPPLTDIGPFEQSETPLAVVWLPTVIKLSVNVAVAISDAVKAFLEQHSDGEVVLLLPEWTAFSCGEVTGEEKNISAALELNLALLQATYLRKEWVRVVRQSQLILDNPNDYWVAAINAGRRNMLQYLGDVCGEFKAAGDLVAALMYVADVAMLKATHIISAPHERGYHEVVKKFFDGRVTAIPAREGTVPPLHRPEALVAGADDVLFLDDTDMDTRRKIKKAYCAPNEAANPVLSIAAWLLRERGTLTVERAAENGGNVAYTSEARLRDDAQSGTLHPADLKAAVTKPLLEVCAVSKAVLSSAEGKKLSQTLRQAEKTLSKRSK

[8] = target: T4, Tyrosyl-tRNA synthetase, putative (Trypanosoma cruzi (strain CL Brener)); experiment: Trypanosoma cruzi tyrosyl tRNA synthetase (TcYRS) SOP; type: functional; settings: 30 µM
[9] = target: Chromo domain-containing protein 1 (Saccharomyces cerevisiae (strain ATCC 204508 / S288c) (Baker's yeast)) (UniProt P32657); experiment: ScCHD-1 Enzyme Inhibition Assay; type: functional; settings: 30 µM; further: in the data most compounds retested in dose-response had high values
Chromo domain-containing protein 1 (Saccharomyces cerevisiae (strain ATCC 204508 / S288c) (Baker's yeast)), sequence (P32657 whole entry, the tested form may be a part): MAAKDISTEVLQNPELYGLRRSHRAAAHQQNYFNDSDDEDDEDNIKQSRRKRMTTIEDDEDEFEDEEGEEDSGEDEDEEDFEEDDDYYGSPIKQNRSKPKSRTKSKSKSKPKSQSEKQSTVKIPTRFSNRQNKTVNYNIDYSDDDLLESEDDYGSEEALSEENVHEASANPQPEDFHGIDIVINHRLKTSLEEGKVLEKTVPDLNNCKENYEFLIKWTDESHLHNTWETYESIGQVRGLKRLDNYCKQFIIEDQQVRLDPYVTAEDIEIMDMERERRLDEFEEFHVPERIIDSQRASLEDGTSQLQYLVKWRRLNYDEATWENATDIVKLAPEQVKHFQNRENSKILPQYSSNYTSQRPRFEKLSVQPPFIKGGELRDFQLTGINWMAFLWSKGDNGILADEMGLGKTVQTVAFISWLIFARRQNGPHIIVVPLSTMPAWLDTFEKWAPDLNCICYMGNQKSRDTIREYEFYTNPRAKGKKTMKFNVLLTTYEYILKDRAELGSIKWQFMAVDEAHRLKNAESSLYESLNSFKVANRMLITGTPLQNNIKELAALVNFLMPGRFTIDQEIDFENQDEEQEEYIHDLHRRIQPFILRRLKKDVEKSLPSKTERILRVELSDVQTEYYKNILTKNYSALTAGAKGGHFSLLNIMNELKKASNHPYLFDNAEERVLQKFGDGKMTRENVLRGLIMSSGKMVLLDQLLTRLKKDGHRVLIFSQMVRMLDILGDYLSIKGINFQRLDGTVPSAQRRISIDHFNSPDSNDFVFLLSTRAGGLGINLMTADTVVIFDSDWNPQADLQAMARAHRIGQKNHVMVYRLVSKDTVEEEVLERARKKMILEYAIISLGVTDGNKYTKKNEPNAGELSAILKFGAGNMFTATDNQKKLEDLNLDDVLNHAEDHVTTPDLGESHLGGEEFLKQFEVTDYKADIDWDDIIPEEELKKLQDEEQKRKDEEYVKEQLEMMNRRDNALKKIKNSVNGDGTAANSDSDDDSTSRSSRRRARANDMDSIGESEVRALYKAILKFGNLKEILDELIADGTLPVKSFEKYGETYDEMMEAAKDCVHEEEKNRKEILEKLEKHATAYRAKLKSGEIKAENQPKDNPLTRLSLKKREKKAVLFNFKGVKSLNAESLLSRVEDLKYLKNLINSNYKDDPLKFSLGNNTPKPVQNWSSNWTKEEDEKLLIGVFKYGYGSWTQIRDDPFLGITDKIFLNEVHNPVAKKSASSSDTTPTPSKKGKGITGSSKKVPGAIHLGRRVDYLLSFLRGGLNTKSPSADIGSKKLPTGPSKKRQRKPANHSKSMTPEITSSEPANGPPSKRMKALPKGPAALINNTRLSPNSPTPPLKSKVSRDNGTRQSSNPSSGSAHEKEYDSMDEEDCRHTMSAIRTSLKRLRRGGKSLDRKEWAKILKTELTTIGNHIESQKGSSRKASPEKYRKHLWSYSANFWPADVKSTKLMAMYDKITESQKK

Sialic acid-binding Ig-like lectin 9 (Homo sapiens), sequence (Q9Y336 whole entry): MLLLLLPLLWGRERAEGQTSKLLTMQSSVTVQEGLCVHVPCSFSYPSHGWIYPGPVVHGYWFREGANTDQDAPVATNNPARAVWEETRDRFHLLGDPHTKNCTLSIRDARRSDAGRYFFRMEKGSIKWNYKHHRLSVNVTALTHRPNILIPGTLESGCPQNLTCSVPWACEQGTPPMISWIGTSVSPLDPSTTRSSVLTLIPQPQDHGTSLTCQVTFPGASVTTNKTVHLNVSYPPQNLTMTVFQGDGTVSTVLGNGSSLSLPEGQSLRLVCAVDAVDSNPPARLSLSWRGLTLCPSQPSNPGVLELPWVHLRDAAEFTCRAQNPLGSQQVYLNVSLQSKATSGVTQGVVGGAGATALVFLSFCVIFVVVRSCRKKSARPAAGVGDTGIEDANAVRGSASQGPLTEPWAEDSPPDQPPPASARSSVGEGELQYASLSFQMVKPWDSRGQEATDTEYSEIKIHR
Protein translocase subunit SecA (Escherichia coli (strain K12)), sequence (P10408 whole entry): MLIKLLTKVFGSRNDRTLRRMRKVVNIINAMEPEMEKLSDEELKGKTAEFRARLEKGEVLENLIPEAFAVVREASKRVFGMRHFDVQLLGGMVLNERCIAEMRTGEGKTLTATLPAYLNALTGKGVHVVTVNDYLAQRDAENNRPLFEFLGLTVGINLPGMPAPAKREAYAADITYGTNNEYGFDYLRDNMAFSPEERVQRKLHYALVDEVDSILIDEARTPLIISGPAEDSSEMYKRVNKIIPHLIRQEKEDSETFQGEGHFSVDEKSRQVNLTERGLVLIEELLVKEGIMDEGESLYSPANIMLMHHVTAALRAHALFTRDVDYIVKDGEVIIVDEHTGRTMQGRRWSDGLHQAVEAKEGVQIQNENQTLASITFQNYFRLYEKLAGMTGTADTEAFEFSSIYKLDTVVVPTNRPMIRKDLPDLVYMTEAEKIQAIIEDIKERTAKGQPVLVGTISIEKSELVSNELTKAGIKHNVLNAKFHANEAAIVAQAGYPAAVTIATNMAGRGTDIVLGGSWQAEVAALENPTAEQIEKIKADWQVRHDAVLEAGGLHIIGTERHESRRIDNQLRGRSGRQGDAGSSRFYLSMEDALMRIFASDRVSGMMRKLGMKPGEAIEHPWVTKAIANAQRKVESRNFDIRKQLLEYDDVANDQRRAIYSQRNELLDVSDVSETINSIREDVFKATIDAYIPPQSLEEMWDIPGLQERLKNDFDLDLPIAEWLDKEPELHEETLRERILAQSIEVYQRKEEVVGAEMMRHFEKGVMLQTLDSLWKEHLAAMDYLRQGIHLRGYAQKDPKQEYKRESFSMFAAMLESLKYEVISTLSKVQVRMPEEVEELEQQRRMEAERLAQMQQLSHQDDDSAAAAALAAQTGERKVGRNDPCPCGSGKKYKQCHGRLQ

Compound	Percent Effect [1] [%]	Percent Effect [2] [%]	Percent Effect [3] [%]	Percent Effect [4] [%]	Percent Effect (Trypanosoma cruzi) [%]	Percent Effect [5] [%]	Percent Effect [6] [%]	Percent Effect (Homo sapiens) [%]	Percent Effect [7] [%]	Percent Effect [8] [%]	Percent Effect [9] [%]
CC(=O)NCCN1CCC(c2cccs2)CC1	-3.79	5.48	4.81	1.43	6.27	-1.36	17.9	3.79	2.15	10	-6.86
CC1CCCN(Cc2c(C3CCOCC3)[nH]c3ncccc23)C1 (stereo not given)	-2.15	25.7	4.08	-6.47	0.198	-6.26	14.3	11	2.15	11.7	-12
Cc1ccc(CN2CC[C@H]3[C@@H]2CCC(=O)N3CCN2CCCC2)s1	-1.28	10.7	8.56	-12.2	-8.27	-3.03	10.5	7.46	-3.19	1.28	-2.35
O=C1NCC2(CCCN(Cc3ccccc3F)C2)Oc2ccccc21 (stereo not given)	1.88	12.2	9.79	-6.32	-2.77	5.34	9.52	9.51	3.23	9.09	-14.2
COCc1cccc(NC(C)C(=O)N(C)Cc2ccccc2)c1 (stereo not given)	-8.46	10.8	-16.3	48	7.92	33.5	-1.46	-2.64	6.45	13.6	-14.3
Cc1cc(CN2CCOCS2(=O)=O)ccc1F	2.12	5.41	-2.01	3.16	-5.21	4.29	16.4	9.21	4.76	4.88	-2.56
CC(C)C(=O)NCC(=O)N(C)C1CCCN(C2Cc3ccccc3C2)C1 (stereo not given)	0.272	8.11	-4.7	3.43	-3.48	0.476	14.3	11.7	-1.59	-26.8	-2.54
Cc1cnn(CC(C)NCc2nc(-c3ccco3)no2)c1 (stereo not given)	-7.61	12.5	-18.7	40.6	7.09	9.27	14.9	4.8	3.16	12.8	10.7
COc1ccc(C(=O)N(C)Cc2cccc(C#N)c2)c(OC)c1OC	-2.52	8.11	-1.05	10.9	1.95	-2.08	14.3	1.4	2.97	3.66	-2.24
CCC(=O)Nc1ccc(C(C)NC(=O)COCCOC)cc1 (stereo not given)	0.243	15.8	-1.87	-5.07	1.46	-3.55	15.1	23.5	4.25	15.6	-5.61
CC(=O)NCC1CCN(CC2CCOc3ccccc3C2)CC1 (stereo not given)	-1.44	15.3	-4.21	14	1.85	9.27	13.2	-5.31	4.21	15.4	-2.81
Cc1cnccc1CN1C[C@@H](O)[C@H](Oc2cccc(F)c2)C1	-3.16	1.35	10	2.32	3.36	0.696	4.37	16.3	0	1.3	-22.9
COCC1CCCN(C(=O)c2cc(Cn3ccc4ccccc43)[nH]n2)C1 (stereo not given)	-5.5	-7.79	0.36	11.2	8.75	-81.4	-0.666	-41.3	14	18.5	127
O=C(NC1CCCC1)[C@@H]1CN(Cc2nccs2)C[C@H]2OCC[C@H]21	-5.51	2.67	-3.12	-3.59	-1.77	1.63	-3.26	21.4	3.19	-3.85	7.18
COc1c(C2CCCN2C(=O)c2csc(C(C)C)n2)c(C)nn1C (stereo not given)	-5.84	5.2	2.93	11.7	0.187	1.07	-5.91	8.75	3.88	9.76	0.696
O=C(NCc1ccccc1)c1nnc2ccc(N3CCOCC3)cc2n1	-4.99	-1.33	67.7	2.19	-3.73	-10.4	14.1	4.89	6.35	7.69	-13.2
CCc1nc(NS(=O)(=O)c2ccc(C)cc2Cl)no1	-5.01	-2.67	-2.5	11.5	4.19	1.56	-1.57	-10.5	2.73	6.17	-1.19
Cc1cc(N2CCN(Cc3ccc(-c4cc[nH]n4)o3)CC2)cc(C)n1	-5.81	13.3	-25.4	33.9	10.2	10.9	12.7	9.15	3.83	13.6	-5.59
COCCN1C(=O)C[C@H]2[C@H]1CCN2Cc1cccc(C#N)c1	-2.88	2.67	7.27	-1.09	-2.95	3.03	5.9	6.32	1.06	1.28	1.66
Cn1ccnc1CN1CCN(c2ccc(C#N)cc2F)CC1	-4.37	21.6	-10.5	15.7	3.44	4.25	11.1	17.8	6.93	23.2	-6.24
